Screening results as filed in PubChem.
Most compounds without a hit are left out; they make up all but 4.5% or so of the library.
Jurkat NFkB inh: lowers PMA/ionomycin-induced NF-kB signal in Jurkat cells; inhibition, % at 4 µM; PMA/ionomycin-induced NF-kB luciferase reporter, luminescence; 330,000 tested, 0.53% active; AID 435003; in the data active = inhibition above about 50%
697 NFkB inh: lowers PMA/ionomycin-induced NF-kB signal in 697 B cells. 697 B-cell NF-kB luciferase reporter, 16 h. inhibition, % at 4 µM. 330,000 tested, 0.33% active. AID 435022; in the data active = inhibition above about 35%
CSC inhib: cancer stem cell inhibition; cancer stem cell-like cells viability, luminescence; inhibition, % at 7.5 µM; 300,000 tested, 1.1% active; AID 2717; in the data active = inhibition above about 75%; inconclusive = no clear call, values can overlap the other calls; tested in HMLE shEcad cells
aSyn UTR inh: MLPCN primary screen, SNCA 5' untranslated region | alpha-synuclein 5'UTR reporter, inhibitor activity | inhibition, % (tested at 7.5 µM) | 300,000 tested, 0.82% active; in the data active = inhibition above about 60%; inconclusive = no clear call, values can overlap the other calls;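 note: H4 neuroglioblastoma cells stably carrying SNCA 5'UTR luciferase fusion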
Mdm2-MdmX inh: human Mdm2/MdmX binding inhibition. O15151+Q00987. 330,000 tested, 3% active. inhibition, % at 8 µM. SaOS-2 split-luciferase Mdm2/MdmX complementation, luminescence;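 active = inhibition of at least 50% at 8 µM in the primary screen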
Target sequence (O15151 whole entry, looked up): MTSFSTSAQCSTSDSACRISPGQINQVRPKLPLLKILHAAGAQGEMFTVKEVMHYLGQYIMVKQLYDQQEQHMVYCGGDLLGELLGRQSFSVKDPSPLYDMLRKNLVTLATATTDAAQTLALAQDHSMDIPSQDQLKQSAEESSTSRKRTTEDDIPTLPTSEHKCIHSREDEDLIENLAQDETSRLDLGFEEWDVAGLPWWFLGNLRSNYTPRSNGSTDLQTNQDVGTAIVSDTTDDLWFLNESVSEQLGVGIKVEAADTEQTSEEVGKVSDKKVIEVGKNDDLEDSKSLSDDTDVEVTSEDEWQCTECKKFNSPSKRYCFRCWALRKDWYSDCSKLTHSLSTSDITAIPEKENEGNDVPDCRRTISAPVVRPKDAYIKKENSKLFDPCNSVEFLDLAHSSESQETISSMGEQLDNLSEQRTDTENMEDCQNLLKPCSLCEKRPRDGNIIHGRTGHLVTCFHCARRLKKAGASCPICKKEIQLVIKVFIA
Target sequence (Q00987 whole entry, looked up): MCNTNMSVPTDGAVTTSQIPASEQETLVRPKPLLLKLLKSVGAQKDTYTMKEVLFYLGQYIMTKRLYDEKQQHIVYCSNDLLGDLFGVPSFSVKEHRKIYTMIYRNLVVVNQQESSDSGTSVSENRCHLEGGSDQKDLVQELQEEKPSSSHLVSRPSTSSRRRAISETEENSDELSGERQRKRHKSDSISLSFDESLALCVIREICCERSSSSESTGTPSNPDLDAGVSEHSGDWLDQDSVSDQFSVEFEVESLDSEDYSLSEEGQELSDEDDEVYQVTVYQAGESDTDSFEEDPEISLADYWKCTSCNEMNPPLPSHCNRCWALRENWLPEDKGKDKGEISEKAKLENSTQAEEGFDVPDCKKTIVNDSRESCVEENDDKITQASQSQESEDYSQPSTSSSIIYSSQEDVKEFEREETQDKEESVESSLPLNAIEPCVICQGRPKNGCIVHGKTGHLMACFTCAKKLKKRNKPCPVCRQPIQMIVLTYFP
Gli-Sufu antag: Gli-Sufu pathway antagonism; 340,000 tested, 0.74% active; AID 588413; Sufu-KO-LIGHT fibroblasts, Gli luciferase reporter luminescence; inhibition, % at 5 µM;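 active = inhibition above about 55%, limit read from the data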
Mdm2 MdmX conf: human Mdm2/MdmX binding inhibition, confirmed. shares compounds with Mdm2-MdmX inh. luminescent assay. inhibition, % at 8 µM. 10,000 tested, 55% active. AID 489028; in the data active = inhibition above about 40%
FLuc counter: counter-screen for Mdm2/MdmX inhibitors: full-length luciferase; shares compounds with Mdm2-MdmX inh; SaOS-2 full-length luciferase counterscreen, luminescence; 6,200 tested, 77% active; inhibition, % at 8 µM;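 active = mean inhibition at 8 µM reaching about 37%, which flags the compound as non-specific, limit read from the data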;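 note: p53-null SaOS-2 cells with luciferase driven by a doxycycline-inducible promoter; compound on cells about two nights before reading with doxycycline added after day one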
Large screens that a line does not name were inactive (follow-up assays come after a bar, where shown).

S=C1NC2=C(CCC/C2=C\c2ccccc2)C(c2ccccc2)N1 (stereo not drawn)	none
COc1ccc(/C=C2\SC(=S)N(CCCC(=O)N3CCN(C)CC3)C2=O)cc1OC	none (no result: Jurkat NFkB inh, 697 NFkB inh, CSC inhib, aSyn UTR inh, Mdm2-MdmX inh)
Cc1nnnn1/C(=C\c1ccccc1)C(=O)OCC(=O)NC1CCCCC1	Mdm2-MdmX inh 62.4 | Mdm2 MdmX conf 45.0 | FLuc counter 45.2
COC(=O)c1sccc1NC(=O)c1c(F)c(F)c(F)c(F)c1F	Mdm2-MdmX inh 74.7 | Mdm2 MdmX conf inactive
CCN(CC)c1ccc2c(c1)oc(=O)c1c(Cl)cc(=O)oc12	Mdm2-MdmX inh 98.9 | Mdm2 MdmX conf 99.5 | FLuc counter 56.6
CCCCCn1c(=O)[nH]c2cc(C(=O)NCCCN3CCC(C)CC3)ccc2c1=O	none (no result: CSC inhib)
CCCN(CC(=O)Nc1cc(C)on1)CC(=O)Nc1ccccc1C	none (no result: aSyn UTR inh)
COc1cc(OC)cc(C(=O)Nc2cccc(N3CCCC3)c2)c1	none
CC1=C2C3OC(=O)C(C)[C@@H]3CC[C@](C)(O)C2C2C3C4C5(C12)[C@H]1OC(=O)[C@@H](C)C1CC[C@]4(C)O[C@]5(C)[C@@H]3O (stereo partly drawn)	none
Cc1cccc2c(=O)c(C(=O)NCCc3ccccc3)c[nH]c12	none
COc1ccc(/C=C/C(=O)c2ccc(C(=O)/C=C/c3ccc(OC)c(OC)c3)cc2)cc1OC	Mdm2-MdmX inh 54 (no result: CSC inhib) | Mdm2 MdmX conf inactive
CC(Oc1ccc(F)cc1)C(=O)Nc1nc(-c2ccccn2)cs1 (stereo not drawn)	Mdm2-MdmX inh 77 | Mdm2 MdmX conf 84 | FLuc counter inactive
NNC(=O)c1ccc(CSc2cccc3cccnc23)cc1	none
COc1cccc(/C=C2\SC(=S)N(CCC(=O)N3CCCCC3CCO)C2=O)c1 (stereo not drawn)	Mdm2-MdmX inh 76.9 | Mdm2 MdmX conf 45.4 | FLuc counter 39.8
O=C(Nc1ccccc1NC(=O)c1c(F)c(F)c(F)c(F)c1F)c1c(F)c(F)c(F)c(F)c1F	Mdm2-MdmX inh 54.4 | Mdm2 MdmX conf inactive | FLuc counter 40.5
O=C(c1cc(-c2ccccc2Cl)nc2ccc(Br)cc12)N1CCN(c2ccccn2)CC1	Mdm2-MdmX inh 74 | Mdm2 MdmX conf inactive
O=C(N/N=C1\CC(c2ccccc2)Oc2ccccc21)c1cccnc1 (stereo not drawn)	Mdm2-MdmX inh 52 | Mdm2 MdmX conf inactive
COc1cc(C(=O)Nc2ccc3c(c2)nc(C)n3C)cc(OC)c1OC	Mdm2-MdmX inh 67 | Mdm2 MdmX conf 43 | FLuc counter 61
COc1cc2c(cc1NC(=O)c1cc(-c3ccncc3)nc3ccc(C)cc13)oc1ccccc12	Mdm2-MdmX inh 51 | Mdm2 MdmX conf inactive
O=C(CCS(=O)(=O)c1ccccc1)Nc1nc(-c2ccccn2)cs1	Mdm2-MdmX inh 70 | Mdm2 MdmX conf inactive | FLuc counter 48
O=[N+]([O-])c1cccc(/C=N/Nc2nc(N3CCOCC3)nc(N3CCOCC3)n2)c1	none
C=CCOc1c(Cl)cc(C(=S)N2CCCC2)cc1OCC	Mdm2-MdmX inh 57.9 | Mdm2 MdmX conf inactive
Cc1sc2nc(SCC(=O)N3CCOCC3)[nH]c(=O)c2c1-c1ccccc1	none
COc1ccccc1NC(=O)C1CCCN1C(=O)Nc1ccc(F)cc1 (stereo not drawn)	none
O=C(CCCN1C(=O)/C(=C\c2ccccc2)SC1=S)Nc1ccc(O)cc1C(=O)O	none
CC(Nc1nc(-c2ccccc2)nc2ccccc12)c1ccccc1 (stereo not drawn)	CSC inhib inconclusive
CCn1c(O)c(/C=C2\C=NN=C2c2ccc(C)cc2)sc1=S	Mdm2-MdmX inh 81.6 | Mdm2 MdmX conf 63.3 | FLuc counter 97.4
Cc1cccc(OCC(=O)NC2CCCCCC2)c1C	none
CCOc1ccc2[nH]c(C(=O)N/N=C/c3ccc(OC)cc3)cc2c1	aSyn UTR inh 75.9, Mdm2-MdmX inh 53.2 | Mdm2 MdmX conf 56.0 | FLuc counter 95.7
CCOC(=O)/C=c1\s/c(=C\c2ccc3cc(OC)ccc3c2)c(=O)n1CC(=O)NCc1ccc2c(c1)OCO2	Mdm2-MdmX inh 79.4 | Mdm2 MdmX conf inactive
CCC(NC(=O)Nc1nnc(C(F)(F)F)s1)(C(F)(F)F)C(F)(F)F	aSyn UTR inh 109, Mdm2-MdmX inh 91 | Mdm2 MdmX conf 90 | FLuc counter inactive
Cc1cc(C)c(OCC(=O)Nc2nc(-c3ccccn3)cs2)c(C)c1	Mdm2-MdmX inh 53 | Mdm2 MdmX conf inactive | FLuc counter 46
O=C(NCCC1CCCCN1S(=O)(=O)c1ccccc1)C(=O)Nc1ccc(F)cc1 (stereo not drawn)	none
Cc1ccc(OCCC(=O)OCC(=O)NC(=O)NC2CCCCC2)cc1	none
COc1ccc(-c2nc(NC(=O)c3ccc(OCC(=O)Nc4ccc(F)cc4)c(OC)c3)sc2C)cc1	Mdm2-MdmX inh 60.8 | Mdm2 MdmX conf 45.6 | FLuc counter 58.1
CCC(=O)NC(c1ccco1)c1cc(Cl)c2cccnc2c1OC (stereo not drawn)	none (no result: aSyn UTR inh)
N/C(CCS(=O)(=O)c1ccc(Cl)cc1)=N\OC(=O)c1ccc(Cl)cc1	Mdm2-MdmX inh 55.1 | Mdm2 MdmX conf inactive
CCc1ccc(-c2cc(C)no2)cc1S(=O)(=O)N1CCN(c2ccccn2)CC1	none
COc1cc(C2c3c(n[nH]c3C)C(=O)N2c2ccc(C)cc2)ccc1O (stereo not drawn)	Mdm2-MdmX inh 68.6 | Mdm2 MdmX conf 72.5 | FLuc counter 50.8
Cc1cc(C)c2c(N)c(C(=O)c3ccc(Cl)cc3Cl)sc2n1	Mdm2-MdmX inh 70 | Mdm2 MdmX conf 75 | FLuc counter 60
COc1ccccc1-c1n[nH]c(=S)n1Cc1ccco1	none (no result: Gli-Sufu antag)
Cc1ccc(/C=C2\SC(=S)N(CCC(=O)N3CCCCC3)C2=O)cc1	Mdm2-MdmX inh 71.8 (no result: CSC inhib) | Mdm2 MdmX conf 66.2 | FLuc counter 122.1
CCOc1ccc(C(=O)Nc2cc(C)c3c(=O)oc4ccccc4c3n2)cc1	Mdm2-MdmX inh 64.8 | Mdm2 MdmX conf inactive
COC(=O)c1cc(O)cc(OC)c1Oc1cc(C)cc(O)c1C(=O)O	Mdm2-MdmX inh 84 (no result: aSyn UTR inh) | Mdm2 MdmX conf 46 | FLuc counter inactive
COc1cccc(Nc2nc(N)nc(CCl)n2)c1	none
C#CCOCCOCCOCCNc1nc(N2CCN(C(=O)CCCCCCCCCCNC(=O)[C@H](CO)n3cc(CCCSC)nn3)CC2)nc(N2CCN(C(=O)CCCCCCCCCCNC(=O)[C@H](CCCN=C(N)N)n3cc(C[C@@H](C)CC)nn3)CC2)n1	none (no result: aSyn UTR inh)
